# A number with no mark means an inactive call. The rule behind the calls is not given here.
# System: HIV-1 nucleocapsid protein NCp7 (binding to TG oligonucleotide)
# Experiment: HIV Nucleocapsid (AID 346);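 note: potency is for inhibitors that block NC binding and lower polarization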
# Details: HIV-1 NC / fluorescein-TGTGTGTG probe, fluorescence polarization
# Procedure: NCGC Assay Overview: HIV-1 nucleocapsid protein (HIV-1 NC) is a small (6.5 kDa) basic zinc-finger protein which participates in packaging of viral genomic RNA. The spacing and metal-chelating residues (3 Cys, 1 His) of the Cys-X2-Cys-X4-His-X4-Cys Zn fingers are conserved among all known retroviruses (J. Med. Chem. 1998, 41, 1371-1381). HIV-1 NC was assayed for its binding to the consensus sequence single-stranded 5'-TGTGTGTG. […] High salt was included to increase the stringency of binding and inhibitor screen. Reducing agents and zinc were present to stabilize the nucleocapsid zinc-finger protein.
# NCGC Assay Protocol Summary: Buffer. Hepes pH 7.5, 250mM NaCl, 1uM ZnCl2. 0.004% polyethylene glycol 20000. TCEP (100 uM) and 2-Mercaptoethanol (5 mM), added fresh the day of the experiment. Reagents/Controls. 10 nM TG4xF only in columns 3 and 4 as negative control. 10 nM TG4xF/100 nM HIV-1 NC in columns 1, 2, 5-48. Titration of control compound NSC-13778 (from 20 mM, then 1:2) pin-transferred to column 2. Assay Steps. Two uL of reagents were dispensed to 1536-well Kalypsys black plates. The plates were centrifuged for 1 min at 1000 rpm. Compounds and controls (20 nL) were transferred via Kalypsys PinTool. The plates were incubated for 1 hr at room temperature, and then read on ViewLux (Perkin-Elmer). High-throughput CCD imager using fluorescein polarization filter set and 45 seconds exposure time.
# Potency is the fitted concentration of half-maximal effect.
row,SMILES,Potency
1,O=C(Nc1cccc(F)c1)N1CCC2(CC1)CCN(C(=O)c1csnn1)CC2,> 20 µM
2,Cc1cccc(CNc2ccnc(-c3ccc(C(=O)N(C)C)cc3)n2)c1,> 20 µM
3,Cc1ccccc1-c1nc(N2CCOCC2)c2ccccc2n1,> 20 µM
4,Cc1noc(C)c1-c1cncnc1NCc1cccnc1,> 20 µM
5,c1ccc(CNc2ncncc2-c2ccc3c(c2)OCO3)cc1,> 20 µM
6,CNc1ncncc1-c1ccccc1OC,> 20 µM
7,O=C(c1ccco1)N1CCC[C@@]2(CCN(C(c3ccccc3)c3ccccc3)C2)C1,> 20 µM
8,CN1CCN(c2nc(-c3cccc(NS(C)(=O)=O)c3)nc3ccccc23)CC1,> 20 µM
9,O=c1cnc2cncnc2n1Cc1ccccc1Cl,> 20 µM
10,COC(=O)N1CCC2(CC1)CN(C(=O)Nc1cccc(C#N)c1)C2,> 20 µM
11,CCNc1ncc2nc(-c3ccc(OC)cc3)c(=O)n(CCOC)c2n1,> 20 µM
12,Cc1cccc(CNc2ncnc3ccc(-c4cccc(NS(C)(=O)=O)c4)cc23)c1,> 20 µM
13,COc1ccc2[nH]cc(CCNc3cc(-c4ccccc4Cl)ncn3)c2c1,> 20 µM
14,Cn1cccc1C(=O)N1CCC[C@@]2(CCN(c3ccccc3)C2)C1,> 20 µM
15,Cc1noc(C)c1-c1nc(N(C)C)c2ccccc2n1,> 20 µM
16,O=C(c1cnccn1)N1CCC2(CC1)CN(c1ncccn1)C2,> 20 µM
17,O=C(c1cnccn1)N1CCC2(CC1)CCN(c1ccccc1)CC2,> 20 µM
18,N#Cc1ccccc1-c1ccc2ncnc(NCc3cccs3)c2c1,> 20 µM
19,Cc1noc(C)c1C(=O)N1CCC[C@@]2(CCN(c3ccccn3)C2)C1,> 20 µM
20,CN(C)Cc1ccccc1-c1nc(N2CCOCC2)c2ccccc2n1,> 20 µM

row,SMILES,Potency
1,CC(=O)N1CCC2(CC1)CN(c1cccc(-c3ccccc3)c1)C2,> 20 µM
2,CN(C)C(=O)c1ccc(-c2cc(N(C)Cc3ccco3)ncn2)cc1,> 20 µM
3,COc1ccc(Oc2ncc3nc(CCc4ccccc4)c(=O)n(CCC#N)c3n2)cc1,> 20 µM
4,COc1ccc(-c2nc3cnc(N4CCN(C)CC4)nc3n(Cc3cccc(OC)c3)c2=O)cc1,> 20 µM
5,COc1ccccc1CNc1nc(-c2c(C)noc2C)nc2ccccc12,> 20 µM
6,Cc1noc(C)c1C(=O)N1CCC2(CC1)CCN(c1ccncc1)CC2,> 20 µM
7,CS(=O)(=O)N1CCC[C@@]2(CCN(C(=O)Nc3cccc(F)c3)C2)C1,> 20 µM
8,Cc1cccc(CNc2ccnc(-c3ccccc3CN(C)C)n2)c1,> 20 µM
9,COc1ccc2[nH]cc(CCNc3ncnc4ccc(-c5ccc6c(c5)OCO6)cc34)c2c1,> 20 µM
10,CCNc1ncc2nc(-c3ccccc3)c(=O)n(CCOC)c2n1,> 20 µM
11,COCCNc1nc(-c2cccc(NS(C)(=O)=O)c2)nc2ccccc12,> 20 µM
12,CC(C)NC(=O)N1CC[C@@]2(CCCN(S(=O)(=O)c3ccccc3)C2)C1,> 20 µM
13,c1csc(CNc2ncncc2-c2ccc3c(c2)OCO3)c1,> 20 µM
14,N#Cc1ccc(CN2CCC3(CC2)CCN(C(=O)c2ccncc2)CC3)cc1,> 20 µM
15,COc1ccccc1CN1CC[C@@]2(CCCN(C(=O)c3ccncc3)C2)C1,> 20 µM
16,CN(C)Cc1ccccc1-c1ccc2ncnc(NCc3ccccc3)c2c1,> 20 µM
17,COc1ccc(-n2c(=O)c(CCc3ccccc3)nc3cnc(N4CCOCC4)nc32)cc1,> 20 µM
18,CN(C)C(=O)c1ccc(-c2cc(-n3ccnc3)ncn2)cc1,> 20 µM
19,COc1ccccc1CNc1ncncc1-c1ccccc1C(F)(F)F,> 20 µM
20,COc1cccc(Cn2c(=O)c(-c3cccs3)nc3cnc(N(C)C)nc32)c1,> 20 µM

# From PubChem BioAssay (NCATS)
